Experimental data from PubChem BioAssay (NCATS).
Results filed as inconclusive are left out. Calls of active or inactive are those of the source. Calls come from the whole dose curve; as a rule, active = well fitted inhibition curve with a large enough effect; inconclusive = small, poorly fitted or top-dose-only effect; inactive = no such curve, though single readings can be large or run the other way. Starred links: 1 amine or outer side, 2 acyl side, 3 side chain; linkers in the order of their positions; H or OH if unused. Positions of bridges follow the written chain, without caps; N, C: chain ends. Non-standard residues stand in square brackets, D forms with d. Residues, ends and D or L forms follow the SMILES beside them. *: point of attachment. X4 = NC1=N[C@@H](O)C[C@H]([C@H](N[*:1])C(=O)[*:2])N1; ΔAla(3-NHCONH2) = NC(=O)NC=C(N)C(=O)O; β3hOrn = NCCC[C@H](N)CC(=O)*; Dap = NC[C@H](N)C(=O)O

test: Primary qHTS for small molecule stabilizers of the endoplasmic reticulum resident proteome: Secreted ER Calcium Modulated Protein (SERCaMP) assay (AID 1508630); conditions: SH-SY5Y GLuc-SERCaMP (Gaussia luciferase released on ER calcium loss) secretion, thapsigargin, luminescence; series mostly up to 38.4 µM
From the text: Assay Provider: Brandon K. Harvey Ph.D.
National Institute on Drug Abuse, National Institutes of Health, Baltimore, MD
Endoplasmic reticulum (ER) dysregulation is associated with human pathologies including neurodegenerative, cardiovascular, muscular, and diabetic conditions. Maintenance of ER calcium is critical for functions of the ER and its depletion can lead to loss of ER resident proteins, in a process termed exodosis. Therapeutic compounds capable of attenuating the redistribution of ER proteins under pathological conditions may slow or stop disease progression. To identify such compounds, we performed a quantitative high-throughput screen (qHTS) using the SERCaMP assay, which monitors secretion of ER resident proteins triggered by calcium depletion.
SERCaMP was initially developed as a reporter of ER calcium homeostasis using a Gaussia luciferase with a modified signal peptide and carboxy-terminus (GLuc-SERCaMP), modifications that confer secretion of the reporter in response to ER calcium depletion (Henderson et al., 2014). The assay was used to screen 9,501 compounds, including a collection of drugs approved by the FDA (US), EMA (EU), NHI (Japan), and HC (Canada) regulatory agencies (Huang et al., 2011). Since the SERCaMP reporter reflects the exodosis phenomenon (Trychta et al., 2018a), compounds identified in the screen have the potential to prevent exodosis by different mechanisms such as stabilizing ER calcium or augmenting ERS retrieval.
1. Henderson, M.J., Wires, E.S., Trychta, K.A., Richie, C.T., and Harvey, B.K. (2014). SERCaMP: a carboxy-terminal protein modification that enables monitoring of ER calcium homeostasis. Mol Biol Cell 25, 2828-2839.
2. Huang, R., Southall, N., Wang, Y., Yasgar, A., Shinn, P., Jadhav, A., Nguyen, D.T., and Austin, C.P. (2011). The NCGC pharmaceutical collection: a comprehensive resource of clinically approved drugs enabling repurposing and chemical genomics. Sci Transl Med 3, 80ps16.
3. Trychta, K.A., Back, S., Henderson, M.J., and Harvey, B.K. (2018a). KDEL Receptors Are Differentially Regulated to Maintain the ER Proteome under Calcium Deficiency. Cell Rep 25, 1829-1840 e1826.
SEQUENCE No. (1, 2, 3, etc.); […] (e.g., Cells, Incubation, Reagent, etc.); VALUE and DESCRIPTION.
1; Reagent; 5 uL; 1000 SH-SY5Y cells per wells
3; Compound; 23 nL; Control inhibitor / compound library
5; Reagent; 100 nM; Thapsigargin
7; Reagent; 1 uL; 0.5x coelenterazine
8; Detection; Luminescence; ViewLux imaging system
NOTES (numbers refer to sequence above)
1; SH-SY5Y human neuroblastoma cells stably expressing GLuc-SERCaMP (SH-SY5Y-GLuc-ASARTDL) cells were seeded in 1,536 well white tissue culture treated plates (Corning, Cat# 7464) in DMEM-high glucose-sodium pyruvate (ThermoFisher Scientific, Cat #10569) supplemented with 10% bovine growth serum (Hyclone), 10 U/ml penicillin (Gibco), 10 ug/ml streptomycin (Gibco), and 20 mM HEPES.
2; Assay plates were incubated for 5 hour at 37C in a humidified incubator containing 5% CO2.
3; qHTS libraries (23 nl, final concentrations of 1.53 uM, 7.67 uM, 38.3 uM) or controls (neutral control: DMSO, positive control: dantrolene) were added using a Kalypsis pin-tool Robotic System equipped with 1536 pinheads.
4; Cells were then incubated for 16 hours at 37C, 5% CO2.
5; Thapsigargin was added at 100 nM to deplete ER calcium stores.
6; Cells were incubated for 4 hour (37 °C, 5% CO2)
7; Gaussia luciferase in the medium was measured by adding 1 ul of 0.5x coelenterazine (final concentration 0.07x) prepared in Gaussia Luciferase Glow Assay Buffer (Pierce), without addition of the Cell Lysis Buffer Reagent.
8; Luminescence was measured using a ViewLux […] CCD imaging system (Perkin Elmer) equipped with clear filters. […] The same controls were also used for the calculation of the Z' factor, a measure of assay quality control, as previously described (Zhang et al., 1999). […]

outcome, inactive:
Cn1cccc1C(=O)N1CCC2(CC1)CN(Cc1ccc(C#N)cc1)C2
COc1ccc(NC(=O)N2CC[C@@]3(CCCN(C(=O)c4ccncc4)C3)C2)cc1
COc1cccc(Nc2ncc3nc(CCc4ccccc4)c(=O)n(Cc4cccs4)c3n2)c1
CN1CCCC2(CCN(S(=O)(=O)c3ccccc3)CC2)C1
COc1ncc2nc(-c3cc(F)cc(F)c3)c(=O)n(Cc3cccs3)c2n1
COc1ccc(-c2nc3cnc(OC)nc3n(Cc3ccc(F)cc3)c2=O)cc1
COc1ccc(C(=O)N2CCC[C@@]3(CCN(c4cccc(-c5ccccc5)c4)C3)C2)cc1
O=c1c(-c2ccc(F)cc2)nc2cncnc2n1Cc1ccc(F)cc1
O=C(c1csnn1)N1CCC2(CCCN(c3ccncc3)C2)CC1
CS(=O)(=O)N1CCC2(CCN(Cc3ccc(C#N)cc3)CC2)CC1
N#CCCn1c(=O)c(-c2cccs2)nc2cnc(N3CCNCC3)nc21
CN(C)c1ncc2nc(-c3ccc(Cl)cc3)c(=O)n(C3CC3)c2n1
CNc1nc(-c2ccccc2C(F)(F)F)nc2ccccc12
COc1cccc(Cn2c(=O)c(-c3cccs3)nc3cnc(Nc4ccccc4)nc32)c1
CS(=O)(=O)N1CCC2(CCCN(Cc3ccccc3)C2)CC1
FC(F)(F)c1ccccc1-c1cc(NCc2cccnc2)ncn1
N#Cc1cccc(NC(=O)N2CC3(CCN(C(=O)c4cccc(F)c4)CC3)C2)c1
Cn1c(=O)c(-c2ccc(Cl)cc2)nc2cnc(Oc3ccccc3)nc21
Cc1cnc(CNc2cc(-c3cccc(C#N)c3)ncn2)cn1
C=CC(C)(C)c1c2c(c(O)c3c(=O)c4ccc(O)c(O)c4oc13)C=CC(C)(C)O2
Cn1cccc1C(=O)N1CCC2(CC1)CN(c1ccccn1)C2
CN(C)c1ncc2nc(-c3cccs3)c(=O)n(-c3ccccc3)c2n1
CS(=O)(=O)Nc1cccc(-c2cncnc2Nc2ccccc2)c1
COc1cccc(-c2nccc(NCc3cccs3)n2)c1
COc1ccc(C(=O)N2CCC[C@@]3(CCN(Cc4cc(C(F)(F)F)cc(C(F)(F)F)c4)C3)C2)cc1
N#Cc1cccc(-c2nc(Nc3ccccc3)c3ccccc3n2)c1
CS(=O)(=O)N1CCC[C@@]2(CCN(c3ncccn3)C2)C1
COc1ccc(CNc2nc(-c3ccc4c(c3)OCO4)nc3ccccc23)c(OC)c1
CCNc1ncc2nc(-c3ccc(F)cc3)c(=O)n(-c3ccccc3)c2n1
COc1cccc(Cn2c(=O)cnc3cnc(N4CCOCC4)nc32)c1
NCCC[C@H](N)CC(=O)N[C@H]1CNC(=O)[C@H]([C@H]2C[C@H](O)N=C(N)N2)NC(=O)C(=CNC(N)=O)NC(=O)[C@H](CO)NC(=O)[C@H](CO)NC1=O (β3hOrn-[Dap]SS[ΔAla(3-NHCONH2)][X4]; lactam 1-C)
CS(=O)(=O)Nc1cccc(-c2cc(NCc3cccs3)ncn2)c1
CN(C)C(=O)c1ccc(-c2cncnc2NCc2cccs2)cc1
Cc1cnc(CNc2cc(-c3ccccc3CN(C)C)ncn2)cn1
CC(=O)N1CCC2(CC1)CCN(C(=O)Nc1cccc(C#N)c1)CC2
COC(=O)N1CCC2(CC1)CN(c1ccncc1)C2
CCNc1ncc2nc(-c3cccs3)c(=O)n(Cc3cccc(OC)c3)c2n1
c1ccc(Nc2ncncc2-c2ccc3c(c2)OCO3)cc1
COc1cccc(Cn2c(=O)c(-c3ccc(F)cc3)nc3cnc(N4CCOCC4)nc32)c1
c1ccc(Nc2ncnc3ccc(-c4cccnc4)cc23)cc1
